Bioassay records as filed in PubChem.
Rows were chosen to be rich in hits. Some 19% of all compounds tested hit in one or more screens of this group.
KB-V1 MDR tox = kills drug-selected multidrug resistant KB-V1 cells; Potency, µM (titrated, usually from 46.1 µM), actives largely listed as cytotoxic; hit rate 3.4% among 400,000; KB-V1 MDR cells viability, CellTiter-Glo, 72 h; AID 1347076; also: nearly all actives have a fitted effect of over 60% in size
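Cytotoxicity toward P-gp-expressing KB-V1 cells was determined as loss of CellTiter-Glo luminescence after 72 h at 37 degrees C. Compounds were tested in quantitative HTS format across a concentration range, with curves fitted to normalized data.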
KB-3-1 tox = kills parental KB-3-1 adenocarcinoma cells. KB-3-1 viability, CellTiter-Glo ATP luminescence, 72 h. hit rate 1.4% among 400,000. Potency, µM (doses to about 46.1 µM), actives largely listed as cytotoxic; also: nearly all actives have a fitted effect of over 60% in size
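Parental KB-3-1 viability, qHTS format: 72 h compound exposure, 37 °C; CellTiter-Glo; media-only wells and DMSO plates as controls; concentration-effect fits on corrected data.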
TDP1 cell CPT = DT40-hTDP1 cell growth loss with CPT. AID 686979. hit rate 12% among 420,000. Potency, µM (top dose mostly 46.2 µM), usual class: inhibitors. chicken DT40 Tdp1-/-;hTDP1 cells + 20 nM CPT, ATP luminescence, 48 h; also: nearly all actives have a fitted effect of over 55% in size
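Chicken DT40 Tdp1-/- cells stably complemented with human TDP1 were seeded at 400 cells/well in medium containing 20 nM camptothecin, exposed to pin-transferred compounds, and grown at 37 °C for at least 48 hr. Viability was read as ATP luminescence.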
DT40 TDP1 no CPT = qHTS for Inhibitors of human tyrosyl-DNA phosphodiesterase 1 (TDP1): qHTS in cells in absence of CPT; DT40 Tdp1-/- hTDP1 cells, no CPT, ATP luminescence, 48 h; Potency, µM (series often up to 46.2 µM), usual class: inhibitors; hit rate 15% among 420,000; also: nearly all actives have a fitted effect of over 55% in size
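DT40 Tdp1-/-;hTDP1 cells, no CPT (DMSO vehicle only), 400 cells/well; compounds pin-transferred; ≥48 hr, 37 °C; CellTiter-Glo 30 min RT dark, luminescence read.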
HT1080 IDH1KD tx = kills HT-1080 cells with IDH1 knockdown; HT-1080 IDH1 knockdown viability, ATP luminescence, 48 h; Potency, µM (doses to about 46.1 µM), hits mostly cytotoxic; hit rate 2% among 360,000; AID 686971
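Using the IDH1-knockdown HT-1080 line run in the same batch and compound series as the NT line, viability after 48 h at 37 °C was determined by CellTiter-Glo luminescence and expressed as % activity.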
HT1080NT lethal = kills 2HG-producing HT-1080-NT fibrosarcoma cells; HT-1080-NT fibrosarcoma viability, CellTiter-Glo ATP luminescence, 48 h; Potency, µM (doses to about 46.1 µM), usual class: cytotoxic; hit rate 1.6% among 360,000; AID 686970;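 also: NT is the 2HG producing partner of a matched IDH1 knockdown line; nearly all actives have a fitted effect of over 55% in size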
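A 48-hour cytotoxicity screen used HT-1080-NT cells plated 2 hours before compound delivery. ATP-based CellTiter-Glo luminescence measured viability, normalized to DMSO and no-cell controls.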
Of the large screens only hits and unclear results are named; the others gave an inactive call. Calls follow the shape of the dose curve; as a rule, active = well fitted curve in the direction sought with a large enough effect; inconclusive = small, poorly fitted or top-dose-only effect, or another doubt; inactive = no such curve, though single readings can be large; an effect the other way counts as inactive or inconclusive.

CS(=O)(=O)c1ccc(Nc2nc(C(N)c3ccccc3)cs2)cc1 (stereo not given)	TDP1 cell CPT inconclusive, DT40 TDP1 no CPT inconclusive
CC(=O)N(c1ccccc1)c1nc(/C=C/C(=O)O)cs1	none
COc1cc(=O)n2c(c1C(=O)NCc1ccc3c(c1)OCO3)CCN(C(=O)c1ccccc1F)CC2	none (no result: KB-V1 MDR tox, KB-3-1 tox, HT1080 IDH1KD tx, HT1080NT lethal)
C=CCC(CC=C)(CNC(=O)C(=O)Nc1cccc(C(F)(F)F)c1)c1ccccc1	TDP1 cell CPT 18µM, DT40 TDP1 no CPT 21µM (no result: KB-V1 MDR tox, KB-3-1 tox, HT1080 IDH1KD tx, HT1080NT lethal)
Cc1ccccc1NC(=O)c1ccc(-c2ccc(Cl)cc2Cl)o1	TDP1 cell CPT inconclusive, DT40 TDP1 no CPT 13µM
CCN(CC)S(=O)(=O)c1cc(NC(=O)C(C)N2CCN(c3ccccn3)CC2)ccc1C (stereo not given)	TDP1 cell CPT 18µM, DT40 TDP1 no CPT 15µM
CNC(=S)Nc1ccc(Nc2ccccc2)cc1	none
COc1cc2nc(C3CCC3)n(NC(=O)COc3ccccc3)c(=O)c2cc1OC	KB-V1 MDR tox inconclusive, HT1080NT lethal 7.1µM
COc1ccc(CN2C(=O)CN(S(C)(=O)=O)CC2(C)C(=O)Nc2c(C)cccc2C)cc1OC (stereo not given)	none
COc1cc(NCC2COc3c(ccc(OC)c3OC)C2=O)c([N+](=O)[O-])cc1OC (stereo not given)	KB-V1 MDR tox inconclusive, TDP1 cell CPT 18µM, DT40 TDP1 no CPT 18µM
CC(=O)OC1CCC2(C)C(CCC3C4CC=C(C(C)=O)C4(C)OC(=O)CC32)C1 (stereo not given)	KB-V1 MDR tox inconclusive, KB-3-1 tox 23µM, TDP1 cell CPT 2.3µM, DT40 TDP1 no CPT 2.1µM, HT1080 IDH1KD tx 10µM, HT1080NT lethal inconclusive
C=CCn1c(SCC(=O)N2CCOCC2)nc2sc(C)c(C)c2c1=O	none
CC(O)(CS(=O)(=O)Cc1ccccc1)C(=O)Nc1ccc(C(F)(F)F)cc1 (stereo not given)	KB-V1 MDR tox 20.6µM, HT1080 IDH1KD tx inconclusive
Cc1ccc([N+](=O)[O-])cc1CN1CCN(c2ncc(Cc3ccccc3)cn2)CC1	KB-V1 MDR tox inconclusive, KB-3-1 tox inconclusive, TDP1 cell CPT inconclusive, DT40 TDP1 no CPT inconclusive, HT1080 IDH1KD tx inconclusive
C=C1C(=O)CC2=C1[C@](Cc1ccc(F)cc1)(C(=O)OC)N(C(=O)c1ccccc1)C2	KB-3-1 tox inconclusive, TDP1 cell CPT 18µM, DT40 TDP1 no CPT 21µM, HT1080 IDH1KD tx inconclusive, HT1080NT lethal inconclusive
Cc1ccc2cc(C(c3nnnn3C3CCCC3)N(Cc3ccco3)Cc3cccs3)c(=O)[nH]c2c1 (stereo not given)	TDP1 cell CPT 23.1µM, DT40 TDP1 no CPT inconclusive
C[C@H]1CN([C@@H](C)CO)S(=O)(=O)c2ccc(C3=CCCC3)cc2O[C@@H]1CN(C)C(=O)C1CCCCC1	KB-3-1 tox inconclusive, HT1080 IDH1KD tx inconclusive, HT1080NT lethal inconclusive
O=c1c2ccccc2nc(/C=C/c2ccc(Br)cc2)n1CCCO	KB-V1 MDR tox inconclusive, TDP1 cell CPT 23.1µM, DT40 TDP1 no CPT 20.6µM, HT1080 IDH1KD tx inconclusive
Cc1ccc2c(c1)NC(=O)C(CC(=O)Nc1ccccc1Cl)O2 (stereo not given)	none (no result: KB-V1 MDR tox, KB-3-1 tox, HT1080 IDH1KD tx, HT1080NT lethal)
CCOC(=O)C1=C(CS(=O)(=O)c2cccc(C(F)(F)F)c2)NC(=O)NC1c1cccc(OC)c1 (stereo not given)	TDP1 cell CPT inconclusive, DT40 TDP1 no CPT inconclusive (no result: HT1080 IDH1KD tx, HT1080NT lethal)
CCOC(=O)CC1(NC(=O)c2cc(COc3ccc(F)c(F)c3)on2)CCCCC1	TDP1 cell CPT 23µM, DT40 TDP1 no CPT 18µM
CCN(CC)c1ncnc2c1ncn2[C@H]1CN(Cc2ccccc2)C[C@@H](CO)O1	DT40 TDP1 no CPT inconclusive
CCn1c(SCC(=O)N2CCCc3ccccc32)nc2c(c1=O)SC(C)C2 (stereo not given)	TDP1 cell CPT 16µM, DT40 TDP1 no CPT inconclusive
